Measured values: the supplement of paper PMC10849652
About 8,800 targets were measured; listed, in parts, are those with a hit and a random draw of the rest. About 0.5% of all pairs of compound and target were hits.

Columns and labels:
Experiment in all cases: log2 fold change, soluble protein after heating vs DMSO (PISA); higher = thermal stabilisation; K562 lysate, 10 uM; active = over 0.2 and 3.5 SD of the protein, either way, in both replicates (recomputed)
[1] = compound: CCCS(=O)(=O)Nc1ccc(F)c(C(=O)c2c[nH]c3ncc(-c4ccc(Cl)cc4)cc23)c1F [vemurafenib]
How it was run: (§1)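 Pellets of K562 cells were dounce-homogenised in PBS pH 7.4 with 1 mM MgCl2, and the crude extract was held at 1 mg/mL protein for a 30 min treatment with 10 μM compound. Aliquots were heated for 3 min over 48°C-58°C and pooled before NP-40 was added to 0.5% at 4°C. The supernatant from 21,000xg for 90 min was quantified by TMTpro 16plex LC-MS/MS with channel sums equalised. Values are reported from duplicates as log-two fold change in thermal stability relative to solvent controls.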

[2] = compound: CCCS(=O)(=O)Nc1ccc(F)c(C(=O)c2c[nH]c3ncc(Cl)cc23)c1F
How it was run: as §1

[3] = compound: CCN(CCCOc1ccc2c(Nc3cc(CC(=O)Nc4cccc(F)c4)[nH]n3)ncnc2c1)CCOP(=O)(O)O [barasertib]
How it was run: as §1

[4] = compound: CC[C@@H]1C(=O)N(C)c2cnc(Nc3ccc(C(=O)NC4CCN(C)CC4)cc3OC)nc2N1C1CCCC1
How it was run: as §1

[5] = compound: CC[C@@H]1C(=O)N(C)c2cnc(Nc3ccc(C(=O)N[C@H]4CC[C@H](N5CCN(CC6CC6)CC5)CC4)cc3OC)nc2N1C(C)C [volasertib]
How it was run: as §1

[6] = compound: CCn1c(C(=O)N(C2CC2)C2CC2)cc2c3c(ncn3C)c(Nc3cc(C)n(C)n3)nc21
How it was run: as §1

[7] = compound: CCn1cc(-c2ccnc3[nH]c(-c4cccc(CN(C)C)c4)cc23)c(-c2ccc(NC(=O)N(C)C)cc2)n1
How it was run: as §1

[8] = compound: CN1CCC(CNc2ccc3ncc(-c4cccc(OC(F)(F)F)c4)n3n2)CC1
How it was run: as §1

[9] = compound: CN1CCN(CCOc2cc(OC3CCOCC3)c3c(Nc4c(Cl)ccc5c4OCO5)ncnc3c2)CC1 [saracatinib]
How it was run: as §1

[10] = compound: CN1CCN(c2nc(C3=C(c4c[nH]c5ccccc45)C(=O)NC3=O)c3ccccc3n2)CC1 [sotrastaurin]
How it was run: as §1

[11] = compound: CN1CC[C@H](c2c(O)cc(O)c3c(=O)cc(-c4ccccc4Cl)oc23)[C@H](O)C1 [alvocidib]
How it was run: as §1

[12] = compound: CN1CCc2c(c3ccccc3n2Cc2ccc(C(=O)NO)cc2)C1 [Tubastatin A]
How it was run: as §1

[13] = compound: CNC(=O)C1=CC=CC=C1NC2=NC(=NC=C2Cl)NC3=C(C=C(C=C3)N4CCOCC4)OC
How it was run: as §1

[14] = compound: CNC(=O)c1ccc(Nc2ncc(C(F)(F)F)c(NCc3nccnc3N(C)S(C)(=O)=O)n2)cc1 [defactinib]
How it was run: as §1

[15] = compound: CNc1nc(-c2ccc3c(N)n[nH]c3c2)cc(N2C[C@@H](C(=O)NC3CCCCC3)CC[C@H]2C)n1
How it was run: as §1

[16] = compound: COC(=O)N[C@@H](C)CNc1nccc(-c2cn(C(C)C)nc2-c2cc(Cl)cc(NS(C)(=O)=O)c2F)n1 [encorafenib]
How it was run: as §1

[17] = compound: COC(=O)[C@H](CCSC)NC(=O)C1=C(C=C(C=C1)NC[C@H](CS)N)C2=CC=CC=C2
How it was run: as §1

[18] = compound: COc1cc(Nc2ncc3c(n2)-c2ccc(Cl)cc2C(c2c(F)cccc2OC)=NC3)ccc1C(=O)O [alisertib]
How it was run: as §1

[19] = compound: COc1cc2nc(-c3cc(F)ccc3O)nc(N[C@@H]3CNC[C@H]3C(C)(C)O)c2cc1OC
How it was run: as §1

[20] = compound: COc1cc2ncnc(Nc3ccc(F)c(Cl)c3)c2cc1OCCCN1CCOCC1 [gefitinib]
How it was run: as §1

Measured: log2 fold change

DMAC2L (UniProt Q99766)
Sequence of UniProt Q99766 (Q99766 whole entry, looked up): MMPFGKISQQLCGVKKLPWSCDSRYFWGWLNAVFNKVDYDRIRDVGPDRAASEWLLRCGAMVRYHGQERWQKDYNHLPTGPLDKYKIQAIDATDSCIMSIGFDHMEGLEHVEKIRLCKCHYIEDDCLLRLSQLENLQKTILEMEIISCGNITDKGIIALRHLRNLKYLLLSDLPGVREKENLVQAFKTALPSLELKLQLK
inactive: [1] 0.002 | [2] 0.026 | [3] 0.065 | [4] 0.075 | [5] -0.028 | [6] 0.021 | [7] -0.017 | [8] 0.053 | [9] 0.058 | [10] -0.012 | [11] 0.029 | [12] 0 | [13] -0.056 | [14] 0.022 | [15] 0.018 | [16] 0.016 | [18] 0.074 | [19] 0.031 | [20] 0.061
active: [17] -1.03

CNDP2 (UniProt Q96KP4)
active: [7] -0.343 | [8] 0.278
inactive: [1] 0.01 | [2] 0.023 | [3] -0.01 | [4] 0.11 | [5] 0.041 | [6] -0.032 | [9] 0.01 | [10] 0.013 | [11] -0.11 | [12] 0.039 | [13] 0.003 | [14] 0.005 | [15] 0.1 | [16] -0.02 | [17] 0.002 | [18] -0.031 | [19] 0.047 | [20] 0.013

COG3 (UniProt Q96JB2)
Sequence of UniProt Q96JB2 (Q96JB2 whole entry, looked up): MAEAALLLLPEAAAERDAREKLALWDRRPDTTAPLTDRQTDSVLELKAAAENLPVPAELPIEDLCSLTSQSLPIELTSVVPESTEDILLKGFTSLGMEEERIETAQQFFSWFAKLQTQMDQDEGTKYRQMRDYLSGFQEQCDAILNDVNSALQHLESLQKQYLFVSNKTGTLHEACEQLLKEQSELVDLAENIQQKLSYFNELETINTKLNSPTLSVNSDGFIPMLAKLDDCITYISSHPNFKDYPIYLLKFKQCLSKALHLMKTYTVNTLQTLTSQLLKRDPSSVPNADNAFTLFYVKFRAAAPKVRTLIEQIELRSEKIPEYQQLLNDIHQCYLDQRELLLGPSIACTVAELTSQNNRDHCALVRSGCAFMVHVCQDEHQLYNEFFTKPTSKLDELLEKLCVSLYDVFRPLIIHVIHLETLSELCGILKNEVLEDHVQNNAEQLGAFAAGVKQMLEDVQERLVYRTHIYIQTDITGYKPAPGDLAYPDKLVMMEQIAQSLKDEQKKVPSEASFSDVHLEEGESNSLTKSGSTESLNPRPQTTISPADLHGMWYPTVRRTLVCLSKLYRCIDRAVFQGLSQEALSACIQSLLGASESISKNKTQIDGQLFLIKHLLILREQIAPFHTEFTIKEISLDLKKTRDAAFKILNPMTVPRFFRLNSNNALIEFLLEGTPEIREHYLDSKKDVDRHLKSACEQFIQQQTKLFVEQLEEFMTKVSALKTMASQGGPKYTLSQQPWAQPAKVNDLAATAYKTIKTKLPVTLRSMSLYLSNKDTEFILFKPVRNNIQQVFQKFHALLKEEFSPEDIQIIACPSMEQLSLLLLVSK
inactive: [1] 0.004 | [2] 0.012 | [3] 0.041 | [4] -0.056 | [5] -0.071 | [6] 0.042 | [7] -0.038 | [8] 0.012 | [9] 0.046 | [10] 0.008 | [11] -0.023 | [12] -0.09 | [13] 0.042 | [14] -0.016 | [15] -0.041 | [16] -0.013 | [17] -0.045 | [18] 0.032 | [19] -0.018 | [20] -0.026

DOK1 (UniProt Q99704)
Sequence of UniProt Q99704 (Q99704 whole entry, looked up): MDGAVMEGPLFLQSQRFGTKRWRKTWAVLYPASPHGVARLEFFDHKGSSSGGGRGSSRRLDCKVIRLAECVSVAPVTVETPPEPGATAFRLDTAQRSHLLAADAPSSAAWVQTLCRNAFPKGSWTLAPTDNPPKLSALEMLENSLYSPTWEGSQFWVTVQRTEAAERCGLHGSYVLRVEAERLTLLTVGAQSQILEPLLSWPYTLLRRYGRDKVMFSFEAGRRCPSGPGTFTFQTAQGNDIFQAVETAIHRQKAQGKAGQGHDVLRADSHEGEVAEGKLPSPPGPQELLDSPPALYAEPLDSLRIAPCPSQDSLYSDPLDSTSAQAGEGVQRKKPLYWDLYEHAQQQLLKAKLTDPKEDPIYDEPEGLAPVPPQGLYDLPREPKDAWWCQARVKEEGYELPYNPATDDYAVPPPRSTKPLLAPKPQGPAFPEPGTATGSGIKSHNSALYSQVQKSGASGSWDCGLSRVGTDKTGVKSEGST
inactive: [1] 0.028 | [2] 0.061 | [3] -0.027 | [4] -0.113 | [5] -0.026 | [6] 0.021 | [7] -0.055 | [8] 0.101 | [9] 0.024 | [10] 0.029 | [11] -0.02 | [12] -0.135 | [13] 0.059 | [14] 0.059 | [15] -0.005 | [16] -0.007 | [17] 0.044 | [18] 0.082 | [19] 0.071 | [20] -0.102

CLASP2 isoform 3 (UniProt O75122)
inactive: [1] 0.054 | [2] -0.002 | [3] 0.02 | [4] 0.015 | [5] -0.006 | [6] 0.013 | [7] -0.162 | [8] 0.093 | [9] 0.011 | [10] 0.01 | [11] -0.151 | [12] -0.103 | [13] 0.007 | [14] -0.051 | [15] -0.003 | [16] 0.035 | [17] -0.008 | [18] 0.032 | [19] 0 | [20] -0.007

DDX54 isoform 2 (UniProt Q8TDD1)
active: [3] -0.319
inactive: [1] -0.041 | [2] 0.017 | [4] -0.069 | [5] -0.045 | [6] 0.053 | [7] -0.056 | [8] 0 | [9] -0.015 | [10] 0.045 | [11] -0.037 | [12] -0.047 | [13] 0.017 | [14] -0.05 | [15] -0.03 | [16] 0.084 | [17] 0.025 | [18] 0.023 | [19] 0.006 | [20] -0.089

CSK (UniProt P41240)
inactive: [1] 0.43 | [2] 0.304 | [3] 0.187 | [4] -0.046 | [5] -0.09 | [6] -0.068 | [7] 0.015 | [8] 0.096 | [9] 0.37 | [10] -0.043 | [11] 0.076 | [12] -0.088 | [13] 0.262 | [14] 0.068 | [15] -0.027 | [16] -0.026 | [17] -0.063 | [18] 0.072 | [19] -0.008 | [20] -0.01

CYP51A1 (UniProt Q16850)
inactive: [1] -0.014 | [2] -0.007 | [3] -0.011 | [4] 0.053 | [5] 0.01 | [6] -0.02 | [7] -0.103 | [8] -0.066 | [9] -0.043 | [10] 0.001 | [11] -0.017 | [12] 0.007 | [13] 0.005 | [14] -0.001 | [15] 0.023 | [16] -0.019 | [17] 0.09 | [18] 0.019 | [19] 0.053 | [20] 0

DCP1A (UniProt Q9NPI6)
Sequence of UniProt Q9NPI6 (Q9NPI6 whole entry, looked up): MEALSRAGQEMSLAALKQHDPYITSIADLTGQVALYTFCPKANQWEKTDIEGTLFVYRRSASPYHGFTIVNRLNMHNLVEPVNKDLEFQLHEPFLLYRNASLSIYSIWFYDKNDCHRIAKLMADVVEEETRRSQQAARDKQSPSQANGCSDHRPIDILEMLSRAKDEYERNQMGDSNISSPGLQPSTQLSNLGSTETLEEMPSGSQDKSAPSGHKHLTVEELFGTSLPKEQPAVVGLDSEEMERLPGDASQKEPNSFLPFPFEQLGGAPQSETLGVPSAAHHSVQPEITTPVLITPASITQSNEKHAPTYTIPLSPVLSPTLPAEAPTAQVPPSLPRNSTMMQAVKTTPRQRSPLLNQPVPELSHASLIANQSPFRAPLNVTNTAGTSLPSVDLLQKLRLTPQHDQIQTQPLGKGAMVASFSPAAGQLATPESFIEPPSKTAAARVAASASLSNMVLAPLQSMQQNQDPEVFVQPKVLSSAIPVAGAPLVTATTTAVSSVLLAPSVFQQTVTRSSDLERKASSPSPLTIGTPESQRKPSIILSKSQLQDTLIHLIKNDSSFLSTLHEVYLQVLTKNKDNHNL
inactive: [1] 0.023 | [2] 0.017 | [3] -0.066 | [4] 0.077 | [5] -0.055 | [6] 0.029 | [7] -0.082 | [8] 0.059 | [9] -0.006 | [10] -0.053 | [11] -0.002 | [12] 0 | [13] 0.003 | [14] 0.033 | [15] 0 | [16] 0.006 | [17] -0.046 | [18] -0.074 | [19] 0.026 | [20] 0.022

CTNND1 isoform 3 (UniProt O60716)
inactive: [1] 0.06 | [2] 0.037 | [3] 0.036 | [4] -0.034 | [5] -0.098 | [6] 0.073 | [7] -0.032 | [8] 0.004 | [9] -0.012 | [10] 0.024 | [11] -0.02 | [12] -0.159 | [13] 0.019 | [14] 0.045 | [15] -0.04 | [16] 0.013 | [17] 0.174 | [18] 0.026 | [19] 0.006 | [20] -0.023

COPZ1 isoform 4 (UniProt P61923)
Sequence of UniProt P61923 (P61923 whole entry, looked up): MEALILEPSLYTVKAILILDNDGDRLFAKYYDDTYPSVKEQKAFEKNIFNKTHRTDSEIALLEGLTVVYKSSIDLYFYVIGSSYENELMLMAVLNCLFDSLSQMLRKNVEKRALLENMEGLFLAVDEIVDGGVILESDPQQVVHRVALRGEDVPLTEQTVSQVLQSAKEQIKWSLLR
inactive: [1] -0.054 | [2] -0.004 | [3] 0.111 | [4] 0.022 | [5] 0.019 | [6] 0.004 | [7] -0.015 | [8] -0.187 | [9] 0.018 | [10] 0.01 | [11] 0.084 | [12] 0.055 | [13] 0.081 | [14] 0.166 | [15] -0.093 | [16] -0.011 | [17] -0.049 | [18] 0.045 | [19] -0.077 | [20] -0.142

CSNK2B (UniProt P67870)
active: [13] 0.324
inactive: [1] -0.042 | [2] 0.03 | [3] -0.032 | [4] -0.007 | [5] -0.038 | [6] 0.015 | [7] 0.01 | [8] 0.124 | [9] -0.066 | [10] -0.029 | [11] -0.005 | [12] -0.012 | [14] 0.025 | [15] 0.053 | [16] -0.026 | [17] -0.006 | [18] -0.054 | [19] 0.052 | [20] -0.022

CMIP (UniProt Q8IY22)
inactive: [1] 0.009 | [2] 0.023 | [3] 0.04 | [4] -0.055 | [5] -0.057 | [6] 0.043 | [7] -0.043 | [8] -0.054 | [9] 0.014 | [10] 0.017 | [11] 0.002 | [12] -0.161 | [13] 0.001 | [14] 0.061 | [15] -0.015 | [16] 0.078 | [17] 0.025 | [18] -0.012 | [19] -0.016 | [20] 0.007

CYP24A1 (UniProt Q07973)
inactive: [1] 0.065 | [2] -0.01 | [3] -0.055 | [4] 0.166 | [5] 0.006 | [6] -0.212 | [8] 0.268 | [9] 0.056 | [10] 0 | [11] -0.258 | [12] 0.163 | [13] -0.021 | [14] -0.158 | [15] 0.226 | [16] 0.011 | [17] 0.043 | [18] 0.049 | [19] 0.13 | [20] -0.05
active: [7] -0.499

CKAP5 (UniProt Q14008)
Sequence of UniProt Q14008 (Q14008 whole entry, looked up): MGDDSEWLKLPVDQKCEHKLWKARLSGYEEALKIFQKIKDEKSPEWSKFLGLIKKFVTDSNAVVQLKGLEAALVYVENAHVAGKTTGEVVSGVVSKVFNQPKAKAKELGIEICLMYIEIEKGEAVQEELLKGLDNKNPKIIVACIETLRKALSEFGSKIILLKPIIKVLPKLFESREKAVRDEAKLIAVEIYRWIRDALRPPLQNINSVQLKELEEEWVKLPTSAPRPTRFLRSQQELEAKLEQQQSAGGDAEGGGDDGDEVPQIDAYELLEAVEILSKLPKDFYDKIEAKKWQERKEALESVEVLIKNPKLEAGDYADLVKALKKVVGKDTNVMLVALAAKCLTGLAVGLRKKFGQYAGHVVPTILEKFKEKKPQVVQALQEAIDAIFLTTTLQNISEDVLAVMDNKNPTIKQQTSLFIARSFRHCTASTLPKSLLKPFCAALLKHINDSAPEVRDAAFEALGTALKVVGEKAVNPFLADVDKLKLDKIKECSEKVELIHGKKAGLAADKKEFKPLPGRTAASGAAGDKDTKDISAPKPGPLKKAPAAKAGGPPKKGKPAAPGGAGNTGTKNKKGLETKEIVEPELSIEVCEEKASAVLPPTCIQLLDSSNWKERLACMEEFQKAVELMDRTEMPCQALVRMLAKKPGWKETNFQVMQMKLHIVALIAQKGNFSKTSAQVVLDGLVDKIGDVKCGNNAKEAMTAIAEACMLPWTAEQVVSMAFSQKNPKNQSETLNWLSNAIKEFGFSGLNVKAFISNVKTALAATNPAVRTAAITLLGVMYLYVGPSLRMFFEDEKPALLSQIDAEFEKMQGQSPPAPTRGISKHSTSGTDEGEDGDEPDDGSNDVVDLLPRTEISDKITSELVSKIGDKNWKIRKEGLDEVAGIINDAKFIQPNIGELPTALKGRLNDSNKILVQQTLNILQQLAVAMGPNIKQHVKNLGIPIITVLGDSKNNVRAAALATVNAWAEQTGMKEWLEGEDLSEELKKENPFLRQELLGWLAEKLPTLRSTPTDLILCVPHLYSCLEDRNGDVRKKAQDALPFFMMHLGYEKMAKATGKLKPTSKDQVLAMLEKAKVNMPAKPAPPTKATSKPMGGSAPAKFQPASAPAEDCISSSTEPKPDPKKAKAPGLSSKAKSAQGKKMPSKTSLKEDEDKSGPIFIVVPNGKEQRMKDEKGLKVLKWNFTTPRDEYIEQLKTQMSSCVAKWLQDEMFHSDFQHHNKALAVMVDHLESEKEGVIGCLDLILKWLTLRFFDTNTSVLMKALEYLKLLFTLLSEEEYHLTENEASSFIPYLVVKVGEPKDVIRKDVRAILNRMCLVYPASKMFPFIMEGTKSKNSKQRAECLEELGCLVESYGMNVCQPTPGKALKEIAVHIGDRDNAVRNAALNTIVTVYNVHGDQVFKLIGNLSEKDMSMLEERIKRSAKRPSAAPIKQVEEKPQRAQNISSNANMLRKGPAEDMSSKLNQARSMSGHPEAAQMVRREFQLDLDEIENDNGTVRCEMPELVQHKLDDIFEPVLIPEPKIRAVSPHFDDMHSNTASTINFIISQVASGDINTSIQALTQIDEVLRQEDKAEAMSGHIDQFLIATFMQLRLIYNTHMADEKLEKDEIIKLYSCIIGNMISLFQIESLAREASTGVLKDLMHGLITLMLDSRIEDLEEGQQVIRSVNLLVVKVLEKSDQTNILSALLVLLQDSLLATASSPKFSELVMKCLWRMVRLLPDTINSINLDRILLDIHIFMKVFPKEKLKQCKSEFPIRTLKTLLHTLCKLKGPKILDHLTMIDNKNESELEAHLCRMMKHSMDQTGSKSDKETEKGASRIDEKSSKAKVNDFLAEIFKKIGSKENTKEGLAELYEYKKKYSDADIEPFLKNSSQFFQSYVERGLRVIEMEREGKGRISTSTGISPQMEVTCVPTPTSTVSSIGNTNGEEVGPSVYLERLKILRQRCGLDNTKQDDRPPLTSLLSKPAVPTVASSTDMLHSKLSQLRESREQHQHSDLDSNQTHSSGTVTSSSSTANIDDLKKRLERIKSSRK
inactive: [1] -0.023 | [2] -0.013 | [3] 0.003 | [4] -0.002 | [5] -0.021 | [6] 0.022 | [7] -0.016 | [8] -0.033 | [9] 0.005 | [10] 0.025 | [11] 0.008 | [12] -0.076 | [13] 0.019 | [14] 0.008 | [15] 0.003 | [16] 0.013 | [17] 0.074 | [18] 0.012 | [19] 0.007 | [20] -0.005

CXXC1 isoform 2 (UniProt Q9P0U4)
Sequence of UniProt Q9P0U4 (Q9P0U4 whole entry, looked up): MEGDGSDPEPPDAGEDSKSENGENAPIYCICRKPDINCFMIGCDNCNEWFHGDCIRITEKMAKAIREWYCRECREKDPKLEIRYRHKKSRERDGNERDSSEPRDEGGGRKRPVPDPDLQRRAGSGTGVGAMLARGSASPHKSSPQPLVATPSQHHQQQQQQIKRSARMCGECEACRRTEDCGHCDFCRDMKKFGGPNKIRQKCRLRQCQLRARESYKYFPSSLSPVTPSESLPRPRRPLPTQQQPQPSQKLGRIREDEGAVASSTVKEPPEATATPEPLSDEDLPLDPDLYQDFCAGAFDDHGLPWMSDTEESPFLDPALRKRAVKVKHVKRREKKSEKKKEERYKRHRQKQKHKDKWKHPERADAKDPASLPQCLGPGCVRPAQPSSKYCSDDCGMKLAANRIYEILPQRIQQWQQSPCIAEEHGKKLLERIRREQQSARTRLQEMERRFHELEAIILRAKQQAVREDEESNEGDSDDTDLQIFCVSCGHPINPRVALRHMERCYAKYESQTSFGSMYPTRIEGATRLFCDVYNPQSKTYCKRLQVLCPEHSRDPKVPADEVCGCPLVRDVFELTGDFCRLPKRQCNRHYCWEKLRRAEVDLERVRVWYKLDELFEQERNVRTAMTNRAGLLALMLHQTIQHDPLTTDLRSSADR
inactive: [1] -0.029 | [2] -0.117 | [3] -0.02 | [4] -0.256 | [5] -0.027 | [6] 0.031 | [7] -0.072 | [8] 0.041 | [9] -0.066 | [10] -0.04 | [11] -0.003 | [12] -0.138 | [13] -0.021 | [14] -0.004 | [16] -0.032 | [17] 0.152 | [18] 0.069 | [19] 0.068 | [20] 0.015
active: [15] 0.468
